# From PubChem BioAssay
# “And” between values parts separate entries of the source, which are not always exact repeats. Equal values may be shown once. The source made the active and inactive calls.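 Rule for the calls, unless noted: active = inhibition at or above 50% relative to wild type and mutant plate controls; inactive = inhibition below 50%.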
# Experiments:
# [1] = inhibitors of TNFa-induced NFkB p65 translocation, primary screen, imaging, HUVEC, MLSMR starter and 10KST1 sets (AID 438;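 active = inhibition above 20% together with a positive visual image hit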;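 note: compound added about 3h40 before a 20 min TNFalpha stimulation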;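 for inhibition: signal is the nuclear over cytoplasmic p65 intensity ratio per well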); conditions: HUVEC TNFa-induced p65 nuclear translocation; cell count: measured here: nuclei count (cytotoxicity indicator), at 2.08 µM; inhibition: at 2 µM, stronger effect = higher value, 0% TNFa-plus-vehicle, 100% no-TNFa wells
# [2] = inhibitors of E-selectin induction by TNFa, primary screen, imaging, HUVEC, immunofluorescence, MLSMR starter and 10KST1 sets (AID 487;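 active = visually confirmed hit in the image check and inhibition above 20%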;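 for inhibition: signal is fraction of cell area covered by stained E-selectin grains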;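 for nuclei count: 100% = median nuclei count of all wells on the same plate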); conditions: HUVEC TNFalpha-induced E-selectin immunofluorescence imaging, at 2 µM; inhibition: stronger effect = higher value; nuclei count: measured here: cell number, toxicity
# [3] = DUSP6 inhibitors restoring Erk phosphorylation by chemical complementation, primary imaging in DUSP6-transfected HeLa (AID 609;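 active = compounds giving at least 50% inhibition in the cell-based MKP-3 phosphatase rescue imaging test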;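 for inhibition: phospho-Erk level distribution per well compared with pooled transfected vehicle control wells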); conditions: HeLa MKP-3 transfected, phospho-Erk imaging KS statistic, at 10 µM, cells stimulated with TPA for 15 min
# [4] = target: Dual specificity protein phosphatase 6 (Homo sapiens) (UniProt Q16828); experiment: as above; conditions: HeLa MKP-3 transfected, phospho-Erk imaging KS statistic; at 10 µM; stronger effect = higher value; cells stimulated with TPA for 15 min
# [5] = target: Voltage-gated potassium channel subunit beta-2 (Rattus norvegicus) (UniProt P62483); experiment: KvBeta enzyme negative modulators, primary screen, biochemical, NADPH fluorescence (AID 622;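 active = fluorescence slope higher than the sample average by over 3 SD, cut at about -0.22 in these data, passing the limit was not always enough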;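 note: slope of raw intensity against log time taken from 70 to 1610 s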); conditions: recombinant KvBeta, 4-cyanobenzaldehyde reduction, at 10 µM, stronger effect = higher value
# [6] = target: Voltage-gated potassium channel subunit beta-2 (Rattus norvegicus) (UniProt P62483); experiment: KvBeta positive modulators, primary screen, biochemical, NADPH fluorescence (AID 623;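 active = NADPH fluorescence slope more negative than the mean of all samples by about 3 SD, 99.7% confidence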;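 note: fluorescence intensity change per second fitted from 20 to 320 s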); conditions: Recombinant KvBeta, NADPH fluorescence decrease slope, 10 min; at 10 µM; stronger effect = lower value
# [7] = target: Alpha-2C adrenergic receptor (Homo sapiens) (UniProt P18825); experiment: modulators of alpha2C/GIRK thallium flux, primary screen, cell-based, HEK293 alpha2C/GIRK1/2 (AID 624;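 active = fluorescence slope after compound addition differing from the mean of all screened samples at 99.7% confidence, in either direction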;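 note: slope of fluorescence ratio to pre-addition baseline per second over 15 to 24 s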); conditions: thallium flux BTC fluorescence, at 10 µM, actives lie on both sides
# [8] = inhibitors of larval lipid processing in zebrafish, primary screen, whole organism, PED6 fluorescence, gall bladder and intestine (AID 686;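 active = a full or partial loss of lipid-probe fluorescence in the fish gall bladder, intestine or both, judged by eye; inactive = no fluorescence loss, or compound toxic to the fish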;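 note: larvae 5 to 7 days old with five fish per well; signal comes from phospholipase A2 cleavage of quenched PED6 carried via bile; overnight exposure to compound and PED6 before scoring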); conditions: Zebrafish larvae PED6 lipid processing, fluorescence scoring; screened at 20 µM (by protocol)
# [9] = inhibitors of Sendai virus-induced IRF3 signaling, primary screen, TLR/RLR signaling modifier project, cell-based, Sendai virus stimulus, luciferase, 10K MLSCN set (AID 602276;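 active = inhibition at or above 50% at 10 µM; inactive = inhibition below 50%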;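 note: firefly luciferase from ISG56 promoter only with Renilla not read in this screen; 0% = Sendai virus plus DMSO and 100% = medium plus DMSO without virus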); conditions: HEK293 RL24 IRF3 luciferase reporter, at 10 µM, stronger effect = higher value
# [10] = inhibitors of poly I:C-induced TLR3 signaling, primary screen, cell-based, poly I:C stimulus, luciferase, 10K MLSCN set (AID 602277;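 active = inhibition of the reporter signal at or above 50%; inactive = inhibition below 50%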); conditions: HEK293-TLR3 RL24 IRF3 luciferase reporter, at 10 µM, stronger effect = higher value
# [11] = inhibitors of Chlamydomonas gravitaxis, primary screen, whole organism, Chlamydomonas reinhardtii, WT vs cilia-less mutant, absorbance, 96-well (AID 463189); conditions: OD600 absorbance, 2 days, at 10 µM, stronger effect = higher value;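 note: 0% = wild type cc124 cells in DMSO and 100% = ciliumless bld1 mutant cells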
# [12] = inhibitors of mutant huntingtin aggregation, primary screen, imaging, exon1htt(103Q)mCFP cells, high-content imaging (AID 483;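 active = visual image review flags a hit and inhibition of aggregation exceeds 20%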;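 note: compound exposure lasted 3 days before fixation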;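 for nuclei count: percent of the per-plate median nuclei count of sample wells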); conditions: exon1htt(103Q)mCFP cell line, aggregate imaging, at 2 µM; inhibition of aggregation: stronger effect = higher value; nuclei count: measured here: cell count, toxicity
# [13] = measured here: cell density z-score
# [14] = measured here: nuclear c-Myc green intensity z-score
# [15] = measured here: nuclear pErk red intensity z-score, stronger effect = higher value
# Alpha-2C adrenergic receptor (Homo sapiens), sequence (P18825 whole entry, looked up): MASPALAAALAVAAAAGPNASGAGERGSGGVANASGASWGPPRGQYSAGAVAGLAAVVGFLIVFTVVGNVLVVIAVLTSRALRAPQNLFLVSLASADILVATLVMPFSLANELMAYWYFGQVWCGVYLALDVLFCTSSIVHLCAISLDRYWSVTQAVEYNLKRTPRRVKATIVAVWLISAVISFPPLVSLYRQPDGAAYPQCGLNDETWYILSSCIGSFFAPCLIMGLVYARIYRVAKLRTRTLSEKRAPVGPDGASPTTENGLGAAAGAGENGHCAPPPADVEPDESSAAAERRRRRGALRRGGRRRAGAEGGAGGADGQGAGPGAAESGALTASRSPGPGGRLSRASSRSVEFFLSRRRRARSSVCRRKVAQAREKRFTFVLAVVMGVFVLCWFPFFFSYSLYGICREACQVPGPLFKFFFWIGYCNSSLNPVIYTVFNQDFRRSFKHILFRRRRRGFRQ
# Voltage-gated potassium channel subunit beta-2 (Rattus norvegicus), sequence (P62483 whole entry, looked up): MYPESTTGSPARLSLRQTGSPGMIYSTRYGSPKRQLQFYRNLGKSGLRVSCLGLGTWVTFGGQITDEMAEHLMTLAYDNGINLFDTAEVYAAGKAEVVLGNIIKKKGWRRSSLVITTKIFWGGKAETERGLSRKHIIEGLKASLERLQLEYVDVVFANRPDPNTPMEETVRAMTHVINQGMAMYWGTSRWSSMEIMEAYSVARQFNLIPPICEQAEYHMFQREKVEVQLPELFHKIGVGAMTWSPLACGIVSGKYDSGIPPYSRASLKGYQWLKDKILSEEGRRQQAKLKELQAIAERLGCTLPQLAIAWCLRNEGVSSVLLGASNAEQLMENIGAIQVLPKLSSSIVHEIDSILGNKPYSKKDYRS
# Dual specificity protein phosphatase 6 (Homo sapiens), sequence (Q16828 whole entry, looked up): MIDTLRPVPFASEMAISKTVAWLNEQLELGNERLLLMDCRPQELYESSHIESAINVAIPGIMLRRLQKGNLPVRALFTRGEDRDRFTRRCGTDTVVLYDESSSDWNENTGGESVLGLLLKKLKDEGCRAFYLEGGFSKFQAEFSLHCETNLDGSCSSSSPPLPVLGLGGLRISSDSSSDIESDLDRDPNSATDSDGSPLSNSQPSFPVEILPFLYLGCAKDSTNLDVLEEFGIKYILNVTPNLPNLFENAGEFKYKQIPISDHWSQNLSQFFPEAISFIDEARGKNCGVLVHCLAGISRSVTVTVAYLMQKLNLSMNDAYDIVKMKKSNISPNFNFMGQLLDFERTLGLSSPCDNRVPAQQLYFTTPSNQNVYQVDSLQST
smiles,measurement,setting,value
CCn1cc(C(=O)O)c(=O)c2ccc(C)nc21,cell count,[1],578
same,inhibition,[1],-2.8% (inactive)
same,inhibition,[2],-83.2% (inactive)
same,nuclei count,[2],111%
same,z-score,[3]; [13],2.22
same,z-score,[3]; [14],-0.0952
same,z-score,[3]; [15],0.302
same,inhibition,[4],5.42% (inactive)
same,fluorescence slope,[5],-0.455 (inactive)
same,NADPH fluorescence slope,[6],-3.9e-05 (inactive)
same,slope,[7],0.00465 (inactive)
same,outcome,[8],inactive
same,inhibition,[9],15.8% (inactive)
same,inhibition,[10],40.1% (inactive)
NC(=O)NO,inhibition,[11],-5.8% (inactive)
NCCCCNCCCN,inhibition,[11],-15.4% (inactive)
O=c1onc2cnc3ccccc3n12,inhibition,[11],3.46% (inactive)
CC1=C(CC(=O)O)c2cc(F)ccc2/C1=C\c1ccc(S(C)=O)cc1 (centres undefined),inhibition,[11],5.19% (inactive)
CCCN(CCc1ccccc1)C1CCc2c(O)cccc2C1 (centres undefined),inhibition,[11],5.13% (inactive)
CSc1nc(N)c2ncn([C@@H]3O[C@H](COP(=O)(O)OP(=O)(O)O)[C@H](O)C3O)c2n1 (some centres undefined),inhibition,[11],6.63% (inactive)
CCn1cc(C(=O)O)c(=O)c2cc3c(cc21)OCO3,inhibition,[11],1.71% (inactive)
CN1CCc2c(cc(O)c(O)c2Cl)C(c2cccc(Cl)c2)C1 (centres undefined),inhibition,[11],-5.57% (inactive)
Cc1cnc(C(=O)NCCc2ccc(S(=O)(=O)NC(=O)NC3CCCCC3)cc2)cn1,cell count,[1],609
same,inhibition,[1],0.1% (inactive)
same,inhibition,[2],-102% (inactive)
same,nuclei count,[2],134%
same,z-score,[3]; [13],-0.283
same,z-score,[3]; [14],0.557
same,z-score,[3]; [15],-0.42
same,inhibition,[4],12.4% (inactive)
same,fluorescence slope,[5],-0.474 (inactive)
same,NADPH fluorescence slope,[6],8e-06 (inactive)
same,slope,[7],0.0053 (inactive)
same,inhibition,[9],12.9% (inactive)
same,inhibition,[10],21.2% (inactive)
N=C(N)SCCN,inhibition,[11],-11.5% (inactive)
CN(C)CC/C=C1\c2ccccc2COc2ccccc21,inhibition,[11],6.63% (inactive)
O=c1ccc2c(OCCCCc3ccccc3)c3ccoc3cc2o1,inhibition,[11],10.5% (inactive)
C[C@@H]1C(=O)NC2=Nc3cccc(Cl)c3CN21,inhibition,[11],1.72% (inactive)
O=c1[nH]c(=O)n([C@H]2C[C@H](O)[C@@H](CO)O2)cc1/C=C/Br,inhibition,[11],6.74% (inactive)
O=C1O/C(=C/Br)CCC1c1cccc2ccccc12 (centres undefined),inhibition,[11],-0.58% (inactive)
Cn1cnc([N+](=O)[O-])c1Sc1ncnc2nc[nH]c12,inhibition,[11],-2.23% (inactive)
O=c1[nH]c2cc(Cl)ccc2c(O)c1-c1ccc(Oc2ccccc2)cc1,inhibition,[11],5.4% (inactive)
O=C(O)CCC(=O)N1CCCC1C(=O)O (centres undefined),inhibition,[11],0.347% (inactive)
c1ccc2c(c1)CCCC2C1=NCCN1 (centres undefined),inhibition of aggregation,[12],-2.2% (inactive)
same,nuclei count,[12],106%
same,inhibition,[2],-52.5% (inactive)
same,nuclei count,[2],112%
same,z-score,[3]; [13],-1.5
same,z-score,[3]; [14],0.768
same,z-score,[3]; [15],0.367
same,inhibition,[4],5.79% (inactive)
same,fluorescence slope,[5],-0.464 (inactive)
same,NADPH fluorescence slope,[6],-5e-05 (inactive)
same,slope,[7],0.00529 (inactive)
same,outcome,[8],inactive
same,inhibition,[11],8.79% (inactive) and 22.7% (inactive)
same,inhibition,[9],12.1% (inactive)
same,inhibition,[10],48.1% (inactive)
COc1cccc2c1C(=O)c1c(O)c3c(c(O)c1C2=O)C[C@@](O)(C(C)=O)C[C@@H]3O[C@H]1C[C@H](N)[C@H](O)[C@H](C)O1,inhibition of aggregation,[12],49.1% (inactive)
same,nuclei count,[12],0.6%
same,inhibition,[2],92.8% (active)
same,nuclei count,[2],84%
same,z-score,[3]; [13],0.473
same,z-score,[3]; [14],10.2
same,z-score,[3]; [15],4.38
same,inhibition,[4],102% (active)
same,fluorescence slope,[5],-0.452 (inactive)
same,NADPH fluorescence slope,[6],-3.6e-05 (inactive)
same,slope,[7],0.00285 (inactive)
same,outcome,[8],inactive
same,inhibition,[11],33% (inactive)
same,inhibition,[9],-34.8% (inactive)
same,inhibition,[10],102% (active)
